Drawing on ChEMBL document CHEMBL1961873, “Compounds: GSK PKIS; Assays: Nanosyn kinase panel” (2012), this text covers inhibition for 17 compounds.

The target in assay [1] is MAP/microtubule affinity-regulating kinase 3 (Homo sapiens) (UniProt P27448). The conditions noted are these: at 1 µM.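 Note: reported values are averaged percent inhibition of MARK3.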
The target of assay [2] is T1, MAP/microtubule affinity-regulating kinase 4 (Homo sapiens) (UniProt Q96L34).
T1 sequence (whole entry): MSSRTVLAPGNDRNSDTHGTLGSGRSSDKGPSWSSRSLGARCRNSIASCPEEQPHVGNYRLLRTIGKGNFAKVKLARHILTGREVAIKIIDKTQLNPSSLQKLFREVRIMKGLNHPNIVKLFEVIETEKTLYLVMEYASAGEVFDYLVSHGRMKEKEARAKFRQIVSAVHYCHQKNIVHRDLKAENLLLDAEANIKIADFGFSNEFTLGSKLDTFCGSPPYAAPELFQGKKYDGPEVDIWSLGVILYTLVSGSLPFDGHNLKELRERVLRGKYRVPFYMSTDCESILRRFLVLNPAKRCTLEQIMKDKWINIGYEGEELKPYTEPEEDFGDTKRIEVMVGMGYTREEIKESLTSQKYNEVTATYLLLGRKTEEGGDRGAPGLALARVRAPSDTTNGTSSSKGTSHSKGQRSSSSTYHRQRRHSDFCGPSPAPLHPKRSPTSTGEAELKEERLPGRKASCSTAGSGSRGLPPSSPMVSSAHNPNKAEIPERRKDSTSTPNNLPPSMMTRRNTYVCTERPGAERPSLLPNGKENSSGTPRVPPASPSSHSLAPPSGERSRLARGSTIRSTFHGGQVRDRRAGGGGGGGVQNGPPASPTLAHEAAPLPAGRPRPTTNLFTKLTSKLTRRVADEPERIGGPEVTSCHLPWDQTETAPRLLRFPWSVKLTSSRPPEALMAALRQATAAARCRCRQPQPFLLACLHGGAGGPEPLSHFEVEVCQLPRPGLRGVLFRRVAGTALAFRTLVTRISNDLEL
The conditions noted are these: at 0.1 µM.

For assay [3], the target named is T1, MAP/microtubule affinity-regulating kinase 4 (Homo sapiens). To be noted: at 1 µM.
Assay [4] has as its target Maternal embryonic leucine zipper kinase (Homo sapiens) (UniProt Q14680). The conditions noted are these: at 0.1 µM.
Assay [5] shares this target. The conditions noted are these: at 1 µM.
For assay [6], the target named is MAP kinase-interacting serine/threonine-protein kinase 1 (Homo sapiens) (UniProt Q9BUB5). To be noted: at 0.1 µM.
Sequence of MAP kinase-interacting serine/threonine-protein kinase 1 (Homo sapiens) (Q9BUB5 whole entry, looked up): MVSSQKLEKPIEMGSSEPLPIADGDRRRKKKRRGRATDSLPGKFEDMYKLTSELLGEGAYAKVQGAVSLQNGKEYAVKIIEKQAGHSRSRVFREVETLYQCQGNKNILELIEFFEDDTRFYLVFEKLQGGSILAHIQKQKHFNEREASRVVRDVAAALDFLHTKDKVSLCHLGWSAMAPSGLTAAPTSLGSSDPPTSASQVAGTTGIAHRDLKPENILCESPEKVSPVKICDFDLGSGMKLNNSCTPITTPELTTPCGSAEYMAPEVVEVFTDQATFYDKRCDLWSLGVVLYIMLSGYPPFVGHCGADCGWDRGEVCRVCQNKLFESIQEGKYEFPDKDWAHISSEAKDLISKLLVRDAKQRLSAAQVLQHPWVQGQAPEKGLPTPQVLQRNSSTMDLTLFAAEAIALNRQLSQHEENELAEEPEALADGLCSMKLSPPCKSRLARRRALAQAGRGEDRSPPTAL
For assay [7] the target is unchanged. The conditions noted are these: at 1 µM.
Assay [8] has as its target MAP kinase-interacting serine/threonine-protein kinase 2 (Homo sapiens) (UniProt Q9HBH9). To be noted: at 0.1 µM.
For assay [9] the target is unchanged. The conditions noted are these: at 1 µM.
Assay [10] has as its target Serine/threonine-protein kinase MARK2 (Homo sapiens) (UniProt Q7KZI7). To be noted: at 0.1 µM.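 Note: mean percent inhibition of PAR-1Balpha kinase activity, reported from the GSK PKIS screen.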

Sequence of MAP kinase-interacting serine/threonine-protein kinase 2 (Homo sapiens) (Q9HBH9 whole entry, looked up): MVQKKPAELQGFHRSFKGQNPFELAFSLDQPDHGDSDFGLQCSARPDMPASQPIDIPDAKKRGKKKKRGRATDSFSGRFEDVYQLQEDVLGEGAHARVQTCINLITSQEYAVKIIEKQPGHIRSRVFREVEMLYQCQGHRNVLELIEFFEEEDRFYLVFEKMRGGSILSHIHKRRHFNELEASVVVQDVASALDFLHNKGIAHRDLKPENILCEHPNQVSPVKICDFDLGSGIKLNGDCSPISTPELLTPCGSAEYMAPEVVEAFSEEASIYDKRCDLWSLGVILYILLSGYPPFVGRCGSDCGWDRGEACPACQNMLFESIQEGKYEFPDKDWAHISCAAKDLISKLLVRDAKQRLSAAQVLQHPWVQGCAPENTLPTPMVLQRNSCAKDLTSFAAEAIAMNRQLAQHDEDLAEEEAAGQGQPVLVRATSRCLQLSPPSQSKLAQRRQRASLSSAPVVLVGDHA
Sequence of Maternal embryonic leucine zipper kinase (Homo sapiens) (Q14680 whole entry, looked up): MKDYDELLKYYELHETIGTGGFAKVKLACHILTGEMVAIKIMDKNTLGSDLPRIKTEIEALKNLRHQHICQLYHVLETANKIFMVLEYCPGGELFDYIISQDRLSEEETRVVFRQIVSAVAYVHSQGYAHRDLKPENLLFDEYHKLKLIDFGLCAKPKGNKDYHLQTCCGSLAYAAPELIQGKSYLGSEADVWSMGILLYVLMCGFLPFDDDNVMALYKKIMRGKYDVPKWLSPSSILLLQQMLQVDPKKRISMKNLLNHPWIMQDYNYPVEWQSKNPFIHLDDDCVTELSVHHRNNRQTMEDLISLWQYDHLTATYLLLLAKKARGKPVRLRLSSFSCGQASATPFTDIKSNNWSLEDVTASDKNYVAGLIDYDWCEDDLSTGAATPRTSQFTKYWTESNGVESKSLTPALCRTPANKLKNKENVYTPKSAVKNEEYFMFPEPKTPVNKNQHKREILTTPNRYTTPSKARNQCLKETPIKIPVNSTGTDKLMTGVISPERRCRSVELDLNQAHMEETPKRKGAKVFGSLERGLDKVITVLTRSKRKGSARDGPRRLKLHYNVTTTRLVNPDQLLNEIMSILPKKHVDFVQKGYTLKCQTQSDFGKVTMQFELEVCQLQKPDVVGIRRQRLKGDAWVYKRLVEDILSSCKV
Sequence of Serine/threonine-protein kinase MARK2 (Homo sapiens) (Q7KZI7 whole entry): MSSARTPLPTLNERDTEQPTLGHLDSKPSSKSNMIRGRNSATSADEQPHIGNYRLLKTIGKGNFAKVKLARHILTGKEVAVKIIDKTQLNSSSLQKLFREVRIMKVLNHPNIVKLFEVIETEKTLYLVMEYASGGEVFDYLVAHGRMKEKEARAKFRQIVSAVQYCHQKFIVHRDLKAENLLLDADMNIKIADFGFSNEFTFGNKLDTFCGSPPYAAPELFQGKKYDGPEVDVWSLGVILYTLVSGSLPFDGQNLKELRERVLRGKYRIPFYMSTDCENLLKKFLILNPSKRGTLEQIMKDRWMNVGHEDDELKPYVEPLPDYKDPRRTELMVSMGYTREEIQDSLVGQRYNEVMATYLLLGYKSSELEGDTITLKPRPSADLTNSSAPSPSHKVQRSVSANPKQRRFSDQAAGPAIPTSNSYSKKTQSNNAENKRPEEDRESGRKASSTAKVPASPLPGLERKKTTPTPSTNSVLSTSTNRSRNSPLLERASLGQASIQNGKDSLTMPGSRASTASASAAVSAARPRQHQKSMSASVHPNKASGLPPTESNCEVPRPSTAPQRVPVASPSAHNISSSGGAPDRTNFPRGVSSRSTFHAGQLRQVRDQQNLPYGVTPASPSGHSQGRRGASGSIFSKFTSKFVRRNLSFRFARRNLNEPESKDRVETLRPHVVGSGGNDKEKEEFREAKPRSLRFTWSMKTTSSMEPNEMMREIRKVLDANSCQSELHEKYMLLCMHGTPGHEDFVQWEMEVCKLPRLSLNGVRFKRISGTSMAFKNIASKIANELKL
Sequence of MAP/microtubule affinity-regulating kinase 3 (Homo sapiens) (P27448 whole entry, looked up): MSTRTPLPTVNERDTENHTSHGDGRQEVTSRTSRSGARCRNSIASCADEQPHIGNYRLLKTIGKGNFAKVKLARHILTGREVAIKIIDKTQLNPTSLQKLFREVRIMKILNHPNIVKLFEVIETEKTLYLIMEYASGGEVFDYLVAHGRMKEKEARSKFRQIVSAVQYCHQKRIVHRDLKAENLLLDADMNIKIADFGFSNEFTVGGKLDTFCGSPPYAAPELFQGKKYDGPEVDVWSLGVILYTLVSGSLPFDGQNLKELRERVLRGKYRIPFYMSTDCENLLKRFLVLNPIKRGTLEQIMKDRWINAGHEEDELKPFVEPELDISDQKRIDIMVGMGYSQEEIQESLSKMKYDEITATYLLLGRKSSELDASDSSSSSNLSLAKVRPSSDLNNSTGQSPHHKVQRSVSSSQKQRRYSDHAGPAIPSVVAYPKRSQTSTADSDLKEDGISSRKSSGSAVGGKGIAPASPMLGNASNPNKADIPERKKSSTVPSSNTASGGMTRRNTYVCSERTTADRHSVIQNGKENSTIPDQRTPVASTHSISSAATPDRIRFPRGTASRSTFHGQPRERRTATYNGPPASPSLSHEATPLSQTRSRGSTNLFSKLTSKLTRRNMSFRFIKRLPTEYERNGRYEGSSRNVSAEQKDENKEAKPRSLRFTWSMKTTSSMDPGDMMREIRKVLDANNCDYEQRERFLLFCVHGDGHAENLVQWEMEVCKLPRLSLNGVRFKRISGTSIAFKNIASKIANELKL

As to `CCS(=O)(=O)c1ccc(OC)c(Nc2nccc(N(C)c3ccc4c(C)n[nH]c4c3)n2)c1`, the inhibition in [1] was 3.79%; in [2], 2.78%; in [3], 3.51%; in assay [4] it was 3.25%; in [5] it was 6.92%; in assay [6], 3.05%. In addition, the inhibition stood at 3.58% in [7], 0.35% in [8], 3.48% in assay [9] and 0.55% in assay [10].
Regarding `NS(=O)(=O)c1ccc(-c2cc3ccncc3cc2OCc2ccccc2)cc1`, the inhibition in assay [1] turned out to be 0.1%; in [2], 0.25%; in [3], 1.99%; in [4], 1.24%; in [5], 3.87%; in [6] it was 4.45%. The inhibition was 17.7% in [7], 4.29% in assay [8], 26.4% in assay [9] and -2.14% in assay [10].
For the compound `COC(=O)Nc1nc2cc(Oc3ccc(NC(=O)Nc4cccc(Br)c4)cc3)ccc2[nH]1`, the inhibition in [1] was found to be 1.7%; in assay [2], 0.25%; in assay [3] it was 1.17%; in assay [4] it was 2.93%; in assay [5], 4.7%; in [6] it was 4.77%. Besides, the inhibition is 8.85% in [7], 1.96% in [8], 4.55% in assay [9] and -0.39% in [10].
Consider `O=S(=O)(CCOCc1ccc(-c2ccc3ncnc(Nc4ccc(OCc5cccc(F)c5)c(Cl)c4)c3c2)o1)c1ccccc1`, for which the inhibition in assay [1] was determined as 1.33%; in assay [2] it was 1.36%; in [3] it was 3.69%; in assay [4] it was 3.07%; in assay [5], 7.12%; in [6] it was 1.49%. Also, the inhibition was 4.07% in [7], -0.55% in assay [8], 4.88% in assay [9] and -0.42% in assay [10].
In the case of `NS(=O)(=O)c1cccc(-c2cc3ccncc3cc2OCc2ccccc2)c1`, the inhibition in assay [1] turned out to be 9.67%; in assay [2] it was 2.91%; in [3], 6.29%; in assay [4], 4.44%; in assay [5], 6.24%; in assay [6] it was 3.03%. The inhibition in assay [7] is 6.7%; in assay [8], 3.83%; in assay [9], 25.1%; in assay [10], 3.3%.
Turning to `CN(c1ccc(NC(=O)Nc2ccc(OC(F)(F)F)cc2)cc1)c1ccnc(Nc2cccc(S(N)(=O)=O)c2)n1`, the inhibition is -0.68% in [1]; 0.65% in assay [2]; 1.56% in [3]; 0.77% in assay [4]; -2.07% in assay [5]; 29.2% in [6]. In addition, the inhibition in [7] was 73.3%; in assay [8] it was 20.5%; in [9], 67.3%; in assay [10] it was -1.1%.
In the case of `CS(=O)(=O)Nc1cccc(-c2ccc3c(NC(=O)C4CC4)n[nH]c3c2)c1`, the inhibition in assay [1] came to 6.61%; in assay [2], 1.87%; in assay [3], 3.42%; in [4] it was 0.93%; in [5], 4.3%; in assay [6], 2.34%. In addition, the inhibition is 13.5% in assay [7], 0.41% in assay [8], 3.39% in assay [9] and -1.45% in assay [10].
For `N#Cc1c(NC(=O)c2ccccc2F)sc2c1CCCC2`, the inhibition in assay [1] is 3.09%; in assay [2], 1.13%; in assay [3] it was 3.48%; in [4], -3.26%; in assay [5] it was -2.77%; in assay [6], -0.78%. In addition, the inhibition was -0.18% in [7], -0.06% in [8], 2.26% in [9] and -0.36% in assay [10].
As for `COc1ccc(-c2nn3ncccc3c2-c2ccnc(Nc3cccc(C(F)(F)F)c3)n2)cc1`, the inhibition in assay [1] is 3.49%; in assay [2], 1.29%; in assay [3] it was 1.74%; in assay [4] it was 2.53%; in [5], 1.64%; in assay [6], 1.88%. In addition, the inhibition is 3.34% in assay [7], 0.77% in assay [8], 1.76% in [9] and -0.74% in assay [10].
Consider `Cc1ccc(NC(=O)CC2CC2)cc1-c1ccc(C(=O)NCC2CC2)cc1`, for which the inhibition in assay [1] was 1.71%; in assay [2], 1%; in [3], -0.01%; in assay [4], 4.17%; in assay [5], 2.02%; in [6] it was 2.59%. Besides, the inhibition is 7.07% in assay [7], 1.63% in assay [8], 5.54% in assay [9] and -1.05% in assay [10].
Take `NC(=O)c1cccc(Nc2nccc(Nc3cccc(F)c3)n2)c1`: the inhibition was 2.35% in [1]; 0.72% in assay [2]; 3.28% in [3]; -2.04% in assay [4]; 2.88% in assay [5]; 1.05% in [6]. Besides, the inhibition in assay [7] was 3.91%; in assay [8], 0.26%; in [9], 8.7%; in [10], -1.24%.
As for `N#Cc1cccc(Nc2nccc(-c3cnn4ncccc34)n2)c1`, the inhibition in [1] was determined as 13.1%; in [2], 1.74%; in [3] it was 9.89%; in [4], 12.5%; in assay [5], 55.9%; in assay [6] it was 6.09%. In addition, the inhibition was 22.5% in assay [7], 5.65% in [8], 33% in [9] and 1.3% in assay [10].
For `COC(=O)c1cncc(/C=C/c2c(C)cc(O)cc2C)c1`, the inhibition turned out to be 2.01% in assay [1]; 0.01% in assay [2]; 0.82% in assay [3]; 2.47% in [4]; 5.13% in assay [5]; 4.41% in assay [6]. For the same compound, the inhibition in [7] was 25.6%; in assay [8] it was 3.34%; in [9] it was 16.1%; in [10] it was 0.36%.
`COc1cc(Nc2nccc(-c3cnn4ncccc34)n2)cc(OC)c1`: the inhibition in assay [1] turned out to be 34.1%; in [2] it was 3.44%; in assay [3] it was 22.1%; in assay [4], 7.1%; in assay [5] it was 43.9%; in [6], 1.97%. The inhibition in assay [7] stood at 10.2%; in [8] it was 3.13%; in [9], 17.2%; in assay [10], 2.81%.
Regarding `CN(C)c1cc2c(Nc3ccc4c(cnn4Cc4ccccc4)c3)ncnc2cn1`, the inhibition in assay [1] is -0.35%; in assay [2], 1.14%; in assay [3] it was 1.04%; in [4] it was 2.68%; in assay [5], 2.1%; in [6] it was 3.47%. For the same compound, the inhibition was 19.4% in assay [7], 3.73% in assay [8], 23% in assay [9] and 0.19% in assay [10].
Consider `CCn1c(-c2nonc2N)nc2c(C#CC(C)(C)O)nc(OCCNC)cc21`, for which the inhibition in assay [1] came out at 11.6%; in assay [2], 2.05%; in assay [3] it was 7.52%; in [4] it was 17.5%; in [5], 81.1%; in assay [6], 1.63%. For the same compound, the inhibition in assay [7] came out at 3.44%; in [8], 0.5%; in assay [9], 1.12%; in assay [10] it was 1.74%.
As to `CN(C)C(=O)O[C@H]1CN[C@H](C#Cc2cc3ncnc(Nc4ccc(OCc5cccc(F)c5)c(Cl)c4)c3s2)C1`, the inhibition in assay [1] came to 3.81%; in assay [2] it was 1.04%; in assay [3], 1.72%; in assay [4], 1.5%; in [5], 4.17%; in [6], 2.31%. Further, the inhibition in [7] amounted to 6.43%; in assay [8], 1.15%; in assay [9], 6.67%; in assay [10], 0.94%.
